Data as given in the supplement of paper PMC12340641.
Structures can show the parent of a compound that is named as a salt.

Assays:
[1] = biological target: IKZF1 (dCK*-IKZF1 fusion in HEK293FT) (UniProt Q13422); experiment: inhibition of IKZF1 HTRF signal (DMSO = 0%, pomalidomide 10 uM = 100%); higher = lower IKZF1 protein level; details: compound concentration: 5 uM, overnight (~20 h)
In short: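 Values are percent inhibition of IKZF1 signal, normalised plate by plate against vehicle and a reference degrader. HEK293FT cells stably expressing an IKZF1 fusion were seeded at 2000 per well in 384-well plates and exposed to 5 μM compound in single wells overnight at 37 °C. After 30 min lysis at room temperature, lysates were incubated overnight with a commercial HTRF total-IKZF1 antibody kit, and the background-subtracted 665/620 nm time-resolved FRET ratio was read. On each plate, vehicle was set at 0% and the reference degrader at 100%.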

HEK293FT dCK*-only = experiment: relative growth in counter assay (no AraC = 100%, AraC + DMSO = 0%); higher = more growth rescue independent of IKZF1; details: compound concentration: 5 uM; AraC concentration: 0.3 uM; overnight pretreatment + 4 days AraC
In short: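 This counter assay used HEK293FT cells expressing only an engineered kinase construct, seeded at 300 per well in 384-well plates. Compound was added at 5 μM 2 h after seeding, and after overnight at 37 °C the cells received a nucleoside suicide substrate at 0.3 μM plus medium for 4 days. On day 5, nuclei stained with Hoechst 33342 were counted by imaging, and relative growth was normalised per plate; wells without suicide substrate were set at 100% and wells with substrate plus vehicle at 0%.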

HEK293FT dCK*-IKZF1 = experiment: relative growth recovery (pomalidomide 10 uM = 100%, DMSO = 0%); higher = more growth rescue (IKZF1 fusion degradation); details: compound concentration: 5 uM; AraC concentration: 0.3 uM; overnight pretreatment + 4 days AraC
In short: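 On day 5, whole-well imaging was used to count Hoechst 33342-stained nuclei of HEK293FT cells stably carrying a deoxycytidine kinase–IKZF1 fusion. These cells had received 5 μM compound 2 h after seeding, followed after overnight at 37 °C by a nucleoside suicide substrate at 0.3 μM plus medium for 4 days. Growth recovery was normalised on each plate against a reference degrader and vehicle, which defined 100% and 0%, and values are duplicate means from separate days.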

IKZF1 (dCK*-IKZF1 fusion in HEK293FT), sequence (Q13422 whole entry, looked up, the tested form may be a part): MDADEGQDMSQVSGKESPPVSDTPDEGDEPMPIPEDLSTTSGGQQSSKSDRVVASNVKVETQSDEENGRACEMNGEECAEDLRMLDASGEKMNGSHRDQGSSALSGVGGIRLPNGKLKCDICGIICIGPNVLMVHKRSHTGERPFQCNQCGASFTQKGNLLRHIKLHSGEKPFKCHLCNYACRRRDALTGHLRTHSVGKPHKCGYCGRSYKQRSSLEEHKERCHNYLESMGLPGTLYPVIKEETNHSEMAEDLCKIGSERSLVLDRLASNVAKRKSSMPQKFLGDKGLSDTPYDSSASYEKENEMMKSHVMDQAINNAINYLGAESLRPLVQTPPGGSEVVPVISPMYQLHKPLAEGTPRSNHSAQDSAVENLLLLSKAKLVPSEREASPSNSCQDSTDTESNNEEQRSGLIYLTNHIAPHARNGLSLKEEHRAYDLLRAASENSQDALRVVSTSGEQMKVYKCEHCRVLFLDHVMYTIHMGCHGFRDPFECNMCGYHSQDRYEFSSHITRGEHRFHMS

Compound | inhibition of IKZF1 HTRF signal [1] [%] | relative growth in counter assay (HEK293FT dCK*-only) [%] | relative growth recovery (HEK293FT dCK*-IKZF1) [%]
CC(C)N(CCC(=O)c1ccc2ccccc2c1)Cc1ccccc1 | -41.5 | -2.68 | 0.035
Oc1cc(O)cc(/C=C/c2ccc(O)c(O)c2)c1 [piceatannol] | 6.73 | -9.71 | -2.98
Nc1ccc(-c2nc3ccc(-c4nc5ccc(N)cc5[nH]4)cc3[nH]2)cc1 | 1.33 | -6.2 | -2.58
CNC[C@H](O)c1ccc(O)c(O)c1 [Epinephrine (L-(-)-Epinephrine-(+)-Bitartrate)] | -25.3 | -10.5 | -3.19
O=C(Nc1ccc(F)cc1)N1CCc2ccccc2C1c1ccc(C(F)(F)F)cc1 (stereo not given) | -25.5 | 4.9 | -0.27
CCN(c1ccccc1)c1cc(NC)[n+](C)c(C)n1 | 26.3 | 3.09 | -0.645
Oc1c(Br)cc(Br)c2cccnc12 | 1.09 | -4.45 | -2.54
c1ccc2c(c1)CCC[C@H]2Nc1nc2ccccc2[nH]1 | -34.6 | -1.81 | -0.405
Cc1ccc(-c2ccc(C)cn2)nc1 [abametapir] | -30.6 | 4.64 | 0.52
NS(=O)(=O)Cc1noc2ccccc12 [zonisamide] | -28.2 | 2.4 | -2.26
COc1cccc2c1C(=O)c1c(O)c3c(c(O)c1C2=O)C[C@@](O)(/C(CO)=N/NC(=O)CCCCCN1C(=O)C=CC1=O)C[C@@H]3O[C@H]1C[C@H](N)[C@H](O)[C@H](C)O1 [Aldoxorubicin] | -9 | -35.5 | -14
O=C(Nc1ccc(S(=O)(=O)Nc2nccs2)cc1)C(c1ccccc1)c1ccccc1 | -31.6 | -2.35 | -3.39
Nc1nnc(-c2cccc(Cl)c2Cl)c(N)n1 | -57.4 | 0.9 | -1.71
CN(C)CC/C=C1\c2ccccc2CSc2ccccc21 [dosulepin] | -26.3 | -9.29 | -1.36
CC(C)COCC(CN(Cc1ccccc1)c1ccccc1)N1CCCC1 (stereo not given) [bepridil] | 21.1 | -3.99 | -1.14
Clc1ccc(C(Cn2ccnc2)OCc2csc3c(Cl)cccc23)c(Cl)c1 (stereo not given) [Sertaconazole nitrate] | 20 | -1.47 | 3.33
CCOC(=O)C1=C(C)NC(C)=C(C(=O)OC)C1c1cccc([N+](=O)[O-])c1 (stereo not given) | -32.3 | -1.02 | 2.87
CC[C@]1(O)C[C@@H]2C[N@@](CCc3c([nH]c4ccccc34)[C@@](C(=O)OC)(c3cc4c(cc3OC)N(C)[C@H]3[C@@](O)(C(=O)OC)[C@H](OC(C)=O)[C@]5(CC)C=CCN6CC[C@]43[C@@H]65)C2)C1.O=S(=O)(O)O [Vinblastine (sulfate)] | -4.41 | -34.3 | -11.4
CC1(C)CCC2=C(O1)c1ccccc1C(=O)C2=O | -30 | -24.5 | -10.9
C=C1C(=O)O[C@H]2[C@H]1CC/C(C)=C/CC[C@@]1(C)O[C@@H]21 [parthenolide] | -47.4 | -33 | -10.5
CC[C@]1(O)C[C@H]2CN(CCc3c([nH]c4ccccc34)[C@@](C(=O)OC)(c3cc4c(cc3OC)N(C=O)[C@H]3[C@@](O)(C(=O)OC)[C@H](OC(C)=O)[C@]5(CC)C=CCN6CC[C@]43[C@@H]65)C2)C1 [Vincristine Sulfate] | 33.3 | -33.5 | -12.2
CCN(CC)C(=S)SSC(=S)N(CC)CC | -34.2 | -35.6 | -12.6
Cc1coc2c1C(=O)C(=O)c1c-2ccc2c(C)cccc12 [Tanshinone I] | -2.3 | -6.51 | -3.83
Clc1ccc(COC(Cn2ccnc2)c2ccc(Cl)cc2Cl)c(Cl)c1 (stereo not given) [Miconazole] | 20.3 | 1.72 | 3.22
C[C@H]1O[C@@H](O[C@H]2[C@@H](O)C[C@H](O[C@H]3[C@@H](O)C[C@H](O[C@H]4CC[C@]5(C)C6C[C@@H](O)[C@]7(C)[C@@H](C8=CC(=O)OC8)CC[C@]7(O)C6CC[C@@H]5C4)O[C@@H]3C)O[C@@H]2C)C[C@H](O)[C@@H]1O (stereo not given in full) | 68.6 | -34.9 | -12.4
Oc1ccc(Cl)c2cccnc12 | -32.6 | -6.2 | -1.79
CCN1CCN(Cc2ccc(-c3cc4c(N[C@H](C)c5ccccc5)ncnc4[nH]3)cc2)CC1 | -37.1 | -18.1 | -8.18
NC(=O)NC(=O)Cc1ccccc1 | -29.1 | 4.08 | -2.01
CCS(=O)(=O)N(C)[C@@H]1c2cc(C#N)ccc2OC(C)(C)[C@H]1O.CCS(=O)(=O)N(C)[C@H]1c2cc(C#N)ccc2OC(C)(C)[C@@H]1O (racemic) [chromanol-(+/-)] | -29.6 | 1.25 | 0.645
CC(C)[C@@H]1CC[C@@H](C)C[C@@H]1P(=O)(c1ccccc1)c1ccccc1 | -20.4 | 3.21 | -0.475
